We go through 13 compounds from PubChem BioAssay (NCI).

Compounds without any hit were thinned out: in the full panel of roughly 83,000, 20% have a hit.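 Cells were grown in 96-well plates and exposed to the test compound at a single concentration for 48 hours; results are reported as percent growth, with values below 10 considered active.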 Unmarked numbers belong to inactive results. Active and inactive are the calls of the source.

Assay in all cases: NCI-60 one-dose screen, 48 h (100 = growth as untreated, 0 = no growth, -100 = all killed)
Details in all cases: 10 µM unless noted

Test [1] deals with HCT-15 colon.
Test [2] relates to HT29 colon.
Test [3] concerns SNB-75 CNS.
Test [4] deals with SNB-19 CNS.
Test [5] relates to U251 CNS.
The subject of test [6] is PC-3 prostate.
The test system of test [7] is SK-MEL-5 melanoma.
Test [8] has as its system UACC-62 melanoma.
Test [9] has as its system LOX IMVI melanoma.
Test [10] has as its system SK-MEL-28 melanoma.
In test [11] the test system is SK-MEL-2 melanoma.
Test [12] concerns SN12C renal.
Test [13] concerns UO-31 renal.
In test [14] the test system is TK-10 renal.
The subject of test [15] is ACHN renal.
For test [16], the system named is CAKI-1 renal.
Test [17] concerns CCRF-CEM leukemia.
The test system of test [18] is MOLT-4 leukemia.
Test [19] relates to EKVX NSCLC.
The test system of test [20] is A498 renal.

Turning to `CCN(Cc1ccccc1)c1ccc(C=O)cc1`, the growth in [1] is 91%; in test [2], 107%; in test [3] it was 82.1%; in test [4], 99.2%; in test [5], 92%; in [6], 75.3%. The growth was 98.9% in [7]; 85.2% in test [8]; 91% in [9]; 115% in test [10]; 98.3% in test [11]; 96.7% in [12]. For the same compound, the growth is 74.6% in test [13]; 64.2% in test [14]; 91.9% in test [15]; 88% in [16]; 45.5% in test [17]; 97.2% in [18].

Take `O=C(CCN1CCCC1)Nc1ccc2c(NCCCc3ccccc3)c3ccccc3nc2c1`: the growth in [1] is 36.3%; in test [2], 3.74% (active); in test [3], 23%; in [4], 24.6%; in test [5] it was -58.9% (active); in test [6] it was -0.52% (active). The growth in test [7] is 67.4%; in test [8], 43.5%; in test [9], -87% (active); in test [10] it was 66.1%; in test [11] it was 38.9%; in [12], 14%. Also, the growth is 31.8% in test [13]; 5% (active) in test [14]; 33.1% in test [15]; 27.5% in test [16]; -11.8% (active) in test [17]; -18.5% (active) in [18].

On to `COc1cc(-c2csc(NC(=O)c3cc(F)cc(C(F)(F)F)c3)n2)cc(OC)c1OC`, for which the growth in test [1] is 34.3%; in [2] it was 6.41% (active); in test [3], 19.3%; in test [4], 40.2%; in [5], 31.3%; in [6], 36%. For the same compound, the growth in [7] was 53.2%; in test [8], 43.6%; in test [9] it was 27%; in test [11], 14.9%; in test [19], 50%; in test [12], 35%. Besides, the growth is 45.3% in [13]; 65.1% in test [14]; 49.1% in test [15]; 42.7% in test [16]; 17% in test [17]; 25.8% in test [18].

For `c1ccc2cc(Cn3c(-c4cccc5ccccc45)[n+](Cc4ccc5ccccc5c4)c4c5ccccc5c5ccccc5c43)ccc2c1`, the growth in [1] is -60.4% (active); in test [2], -49.5% (active); in test [3], -66.3% (active); in test [4], -82.7% (active); in test [5], -91.1% (active); in test [6], -46.7% (active). Further, the growth in test [7] was -98.1% (active); in test [8], -74.5% (active); in test [9], -84.3% (active); in test [11], -72.5% (active); in test [19], -77.2% (active); in test [12], -82% (active). For the same compound, the growth in test [13] is -89.2% (active); in test [14] it was -79.8% (active); in test [15], -92.6% (active); in test [16] it was -96.7% (active); in test [17] it was -17.4% (active); in [18], -55.3% (active).

For the compound `Cc1ccc(NS(=O)(=O)c2ccc(-c3cnc(C4CC4)o3)cc2)cc1C(F)(F)F`, the growth is 35.2% in test [1]; 28.5% in test [2]; 46.6% in [3]; 61% in test [4]; 68.5% in test [5]; 68.1% in test [6]. Also, the growth was 49% in test [7]; 47.3% in [8]; 55.9% in test [9]; 84.8% in [11]; 75.3% in test [19]; 88.6% in test [12]. The growth in test [13] is 58%; in test [14], 93.7%; in test [15], 76.4%; in [16] it was 42.7%; in test [20], 47%; in [17] it was 56.8%.

Turning to `CCCCCN1C=C/C(=C\C(=O)N(C)c2ccc(Oc3ccccc3)cc2)c2ccccc21`, the growth in test [1] is 98.4%; in [2], 53.6%; in [3], 104%; in test [4], 88.2%; in [5], 80.1%; in [6] it was 77.6%. In addition, the growth in test [7] was 62.6%; in [8], 76.9%; in [9] it was 86.6%; in test [11], 98%; in test [19] it was 56.6%; in test [12], 87.5%. Moreover, the growth in [13] was 85.3%; in test [14], 92.1%; in [15], 102%; in test [16], 93.1%; in test [17], 75.4%; in test [18], 70.8%.

As for `COC(=O)C1=C(C(=O)ON)[C@@H]2C=C[C@@]1([C@@H](Cc1ccccc1)Nc1ccccc1)O2`, the growth was -47.6% (active) in test [1]; 57.7% in test [2]; 108% in test [3]; 104% in [4]; 92.2% in test [5]; 101% in test [6]. For the same compound, the growth is 101% in [7]; 90% in [8]; 77.7% in [9]; 73.3% in test [10]; 94% in [11]; 81.5% in test [12]. Besides, the growth in test [13] was 71.1%; in test [14], -23.4% (active); in test [15], -95.5% (active); in test [16], 86%; in test [17], -13.5% (active); in test [18], 7.55% (active).

As for `Oc1ccc(C2c3ccccc3Oc3ccccc32)c2cccnc12`, the growth in test [1] is 30.3%; in test [2] it was 21.7%; in test [3], 27.2%; in test [4] it was 26.7%; in test [5], 10.8%; in test [6] it was 34.2%. Also, the growth is -58.8% (active) in test [7]; 4.38% (active) in test [8]; 5.35% (active) in [9]; 27.4% in [11]; 20.4% in test [19]; 22.9% in test [12]. In addition, the growth in test [13] was 4.44% (active); in test [14] it was 39.1%; in test [15], 7.81% (active); in test [16], 0.125% (active); in test [20] it was 36%.

With `COc1cc2oc(-c3cccc(C(=O)Nc4ccc(Br)cc4)c3)cc(=O)c2c(OC)c1OC`, the growth is 40.2% in [1]; 39.5% in [2]; 81.7% in test [3]; 80.9% in test [4]; 65.7% in test [5]; 53.1% in test [6]. Further, the growth in test [7] was 56.3%; in test [8], 63.7%; in [9], -20.9% (active); in [10] it was 35.7%; in test [11] it was 71.2%; in test [12], 50.9%. Besides, the growth in test [13] is 55.7%; in [14], 62.5%; in test [15], 72.5%; in test [16] it was 20.6%; in test [17] it was 41.9%; in [18], 49.5%.

For `CCN(CC)CC[n+]1cc2cc(OC)c(OC)cc2c2ccc3cc4c(cc3c21)OCO4`, the growth in [1] is 32.9%; in test [2], -50.1% (active); in test [3], 3.63% (active); in [4], 14.5%; in test [5], -38.2% (active); in [6] it was 3.91% (active). Besides, the growth was -68.3% (active) in [7]; 31.7% in test [8]; -85.8% (active) in [9]; 14.8% in test [11]; 17.5% in test [19]; 3.54% (active) in test [12]. The growth in [13] is 8.71% (active); in test [14], 12.2%; in test [15], 8.72% (active); in test [16] it was 26.5%; in test [17], 1.03% (active); in test [18], -5.52% (active).

For the compound `N/C(=N\C(N)=N\c1nc2ccccc2s1)c1cccc(Cl)c1`, the growth is 32.1% in [1]; 95.1% in test [2]; 95.2% in test [3]; 97.1% in test [4]; 48.3% in test [5]; 45% in test [6]. Besides, the growth in test [7] is 104%; in test [8] it was 86.2%; in [9] it was 44.1%; in test [10], 104%; in test [11] it was 100%; in test [12], 38.5%. For the same compound, the growth in [13] is 33.2%; in test [14] it was 111%; in test [15], 75.5%; in test [16], 33.2%; in test [17] it was 73.3%; in test [18], 72.5%.

`O=C(Nc1ccc(Cl)cc1)c1cc(NCc2cc(O)ccc2O)ccc1O`: the growth in test [1] is 68.5%; in [2], 88.6%; in test [3], 101%; in test [4], 91.4%; in [5] it was 71.8%; in [6] it was 45.2%. In addition, the growth in test [7] was 82.9%; in test [8] it was 65.5%; in [9] it was 84.3%; in test [11] it was 78.8%; in test [19], 94.1%; in test [12], 76.1%. Also, the growth in [13] is 52.2%; in [14], 97.3%; in test [15] it was 89.6%; in test [16] it was 99.5%; in [17] it was 5.54% (active); in test [18], 59.8%.

As for `O=c1ccc(-c2nc(N3CCOCC3)c3ccccc3n2)c[nH]1`, the growth is 99.1% in test [1]; 101% in [2]; 81.1% in test [3]; 98.7% in [4]; 99.1% in test [5]; 93.5% in test [6]. Moreover, the growth in test [7] is 88.3%; in [8] it was 55.5%; in test [9], 98.3%; in [10] it was 97.6%; in [11], 108%; in test [12] it was 94.6%. The growth was 83.1% in [13]; 87.3% in test [14]; 93.1% in test [15]; 95.9% in test [16]; 108% in test [17]; 110% in [18].
